Test results: PubChem BioAssay (Tox21)
Records with an inconclusive call do not appear. Unmarked numbers belong to inactive results. The call rests on the fitted dose curve; in most records, active means well fitted cell-killing curve with a large enough effect in the repeat runs; inconclusive means weak or mixed curves; inactive means flat fitted curve, though single readings scatter.

experiment: qHTS RealTime-Glo MT Cell Viability Assay in HepG2 cells - 8 hour (AID 1224873); settings: RealTime-Glo luminescence; series mostly up to 76.8 µM; viability change, negative = cytotoxic: at the top concentration; further: nearly all actives have a fitted effect of over 55% in size
How it was run: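 HepG2 cells mixed with RealTime-Glo MT reagents (NanoLuc plus cell-permeant prosubstrate) were seeded at 600 cells/well, incubated 5 h at 37 C/5% CO2, then pinned with compounds in DMSO; nonlytic luminescence tracked viability during 40 h treatment.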
On the % scale 0 is the no-effect control and ±100 the full control effect.

SMILES	viability change, negative = cytotoxic
CNC(=O)N(c1ccccc1)c1ccccc1	1.79%
CC1(C)C(=O)N(Br)C(=O)N1Cl	-4.59%
CCCCCCCCSCCO	0.167%
NC(=O)Nc1ccc(Cl)cc1	5.68%
OC/C(Br)=C(\Br)CO	2.03%
CC1=CC(=O)CC(C)(C)C1(O)/C=C/C(C)=C\C(=O)O (stereo unspecified)	0.517%
CCCOC(=O)c1ccc(N)cc1	6.63% [at 35.3 µM]
CCCCC(CC)CNCC(CC)CCCC (stereo unspecified)	1.21%
CC(=O)OCC(=O)[C@H]1CC[C@H]2[C@@H]3CCC4=CC(=O)CC[C@]4(C)[C@H]3CC[C@]12C	-0.616% [at 35.3 µM]
COC(=O)c1cc(Cl)ccc1NS(=O)(=O)C(F)(F)F	1.15% [at 35.3 µM]
CCOC(=O)c1ccccc1OC	4.65%
c1cnc2c(n1)CCCC2	-12.3%
CO[C@H]1O[C@H](CO)[C@@H](O)[C@H](O)[C@H]1O	1.73%
O=C(/C=C/c1ccccc1)OCCCc1ccccc1	2.07%
CCCCC(=O)O[C@]1(C(=O)CO)CC[C@H]2[C@@H]3CCC4=CC(=O)CC[C@]4(C)[C@H]3[C@@H](O)C[C@@]21C	2.63% [at 35.3 µM]
CC1CC(O)CC(C)(C)C1 (stereo unspecified)	-0.678%
N#C[C@@H]1C[C@@H]2C[C@@H]2N1C(=O)[C@@H](N)C12CC3CC(CC(O)(C3)C1)C2	-0.922% [at 35.3 µM]
CC1(C)O[C@@H]2C[C@H]3[C@@H]4CCC5=CC(=O)C=C[C@]5(C)[C@H]4[C@@H](O)C[C@]3(C)[C@]2(C(=O)CO)O1	0.0473% [at 35.3 µM]
CCCCCCCCCCCCCCCCBr	2.68% [at 15.8 µM]
CCCCCCOC(=O)C(C)C	0.41%
COC(=O)c1cc(S(N)(=O)=O)ccc1OC	-10% [at 35.3 µM]
